The values below come from PubChem BioAssay (Tox21).

Results filed as inconclusive are left out. Calls of active or inactive are those of the source. Calls come from the whole dose curve; as a rule, active = well fitted curve in the direction sought with a large enough effect in the repeat runs; inconclusive = weak or mixed curves; inactive = no such curve, though single readings can be large; an effect the other way counts as inactive or inconclusive.

Assay [1] in a line: qHTS RealTime-Glo MT Cell Viability Assay in HEK293 cells - 0 hour (AID 1224880). Note: nearly all actives have a fitted effect of over 45% in size. Note: potency is the fitted concentration of half-maximal effect. The procedure, abridged: (§1)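 Real-time viability in HEK293: signal arises when living cells convert a prosubstrate for NanoLuc in the medium, so luminescence tracks viable cell number. Compound (23 nL, DMSO) added 5 h post-seeding; kinetic reads at 0–40 h, 37 C.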
On the technique in general: qHTS replaces the single test concentration by a dilution series.

Assay [2] is described as follows: A CellTox Green Cytotoxicity Assay to monitor cytotoxicity in HEK293 cells - 32 hour (AID 1224881). Note: nearly all actives have a fitted effect of over 40% in size. Note: potency is the fitted concentration of half-maximal effect. The method, boiled down:
(§2)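 Cells (HEK293, 600/well) and dye reagent are dispensed together. After 5 h at 37 C, 23 nL compound is pinned in. Plates stay at 37 C for 40 h with fluorescence read at 0h, 8h, 16h, 24h, 32h and 40h.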

Assay [3] can be described thus: A CellTox Green Cytotoxicity Assay to monitor cytotoxicity in HepG2 cells - 0 hour (AID 1224882). Note: nearly all actives have a fitted effect of over 35% in size. The method, boiled down: (§3)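 Cells and non-lytic dye reagent are dispensed together (600 HepG2 cells/well) and incubated 5 h before DMSO compound transfer. Kinetic fluorescence is then recorded in the same wells during 40 h at 37 C.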
A short description of assay [4]: A CellTox Green Cytotoxicity Assay to monitor cytotoxicity in HEK293 cells - 8 hour (AID 1224884). Note: nearly all actives have a fitted effect of over 35% in size. The method, boiled down:
as §2

Assay [5] in a line: qHTS RealTime-Glo MT Cell Viability Assay in HepG2 cells - 16 hour (AID 1224885). Note: nearly all actives have a fitted effect of over 50% in size. Note: potency is the fitted concentration of half-maximal effect. The method, boiled down:
(§4)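 Compound treatment began 5 h after plating HepG2 cells (600/well) with NanoLuc luciferase and prosubstrate. Plates stayed at 37 C for 40 h; luminescence was captured at six time points, 0 h through 40 h.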

Assay [6] in a line: qHTS RealTime-Glo MT Cell Viability Assay in HEK293 cells - 24 hour (AID 1224886). Note: nearly all actives have a fitted effect of over 50% in size. Note: potency is the fitted concentration of half-maximal effect. The procedure, abridged:
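Quantitative high-throughput screen of the Tox21 10K library in HEK293: cells and RealTime-Glo reagents plated together, compound added at 5 h, luminescence monitored through 40 h at 37 C.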

Assay [7] can be described thus: qHTS RealTime-Glo MT Cell Viability Assay in HEK293 cells - 8 hour (AID 1224887). Note: nearly all actives have a fitted effect of over 50% in size. Note: potency is the fitted concentration of half-maximal effect. The method, boiled down:
as §1

Assay [8] can be described thus: A CellTox Green Cytotoxicity Assay to monitor cytotoxicity in HEK293 cells - 16 hour (AID 1224888). Note: nearly all actives have a fitted effect of over 35% in size. The method, boiled down:
as §2

Assay [9] in a line: qHTS RealTime-Glo MT Cell Viability Assay in HepG2 cells - 0 hour (AID 1224889). Note: nearly all actives have a fitted effect of over 50% in size. Note: potency is the fitted concentration of half-maximal effect. The method, boiled down:
as §4

Assay [10] can be described thus: A CellTox Green Cytotoxicity Assay to monitor cytotoxicity in HepG2 cells - 32 hour (AID 1224883). Note: nearly all actives have a fitted effect of over 50% in size. Note: potency is the fitted concentration of half-maximal effect. The method, boiled down: as §3

For `OCC1CC=CCC1` (stereo not given), the Potency entry in assay [1], in assay [2], in [3], in assay [4], in [5] and in assay [6] was “inactive” each time. For the same compound, the Potency result in [7] and in assay [8] was “inactive” throughout.

With `NC(=O)N(O)[C@@H]1COc2cc(OCc3ccccc3)ccc21`, the Potency result in assay [1], in assay [2], in assay [3], in assay [4], in assay [5] and in assay [6] was “inactive” throughout. For the same compound, the Potency entry in assay [7], in [8] and in assay [9] was “inactive” throughout.

Consider `CC(C)(O)c1ccccc1CC[C@@H](SCC1(CC(=O)O)CC1)c1cccc(/C=C/c2ccc3ccc(Cl)cc3n2)c1`, for which the Potency entry in assay [1], in assay [2], in assay [3], in assay [4], in [5] and in assay [6] was “inactive” each time. Moreover, the Potency entry in [7] and in [8] was “inactive” each time.

Turning to `Cc1nc2ccccc2s1`, the Potency entry in assay [1], in assay [2], in assay [3], in assay [4], in [5] and in assay [6] was “inactive” in each case. In addition, the Potency entry in assay [7], in [8] and in assay [9] was “inactive” each time.

As to `Cc1cc(OI)c(C(C)C)cc1-c1cc(C(C)C)c(OI)cc1C`, the Potency result in assay [1], in assay [2], in assay [3], in assay [10], in [4] and in assay [5] was “inactive” throughout. For the same compound, the Potency result in assay [6], in assay [8] and in assay [9] was “inactive” throughout.

Consider `N#C/C(=C1/SC[C@@H](c2ccc(Cl)cc2Cl)S1)n1ccnc1`, for which the Potency entry in assay [1], in assay [2], in assay [3], in assay [10], in assay [4] and in assay [6] was “inactive” each time. Further, in assay [8], the Potency entry is “inactive”.

On to `CCOC(=O)CC(=O)C(=O)OCC`, for which the Potency entry in [1], in assay [2], in assay [3], in assay [10], in assay [4] and in assay [5] was “inactive” each time. Moreover, the Potency entry in [7], in assay [8] and in assay [9] was “inactive” in each case.

For `CCCCCCCCCOC(C)=O`, the Potency result in [1], in assay [2], in assay [3], in assay [10], in assay [4] and in assay [5] was “inactive” each time. The Potency result in [6], in assay [8] and in assay [9] was “inactive” throughout.

With `CC(COc1ccc(C(C)(C)C)cc1)OS(=O)OCCCl` (stereo not given), the Potency entry in assay [1], in assay [2], in assay [3], in assay [10], in assay [4] and in assay [5] was “inactive” in each case. Moreover, the Potency entry in assay [7], in assay [8] and in [9] was “inactive” in each case.

As for `ON(Cc1ccccc1)Cc1ccccc1`, the Potency result in [1], in [2], in [3], in assay [4], in assay [5] and in assay [6] was “inactive” each time. The Potency entry in assay [7], in assay [8] and in assay [9] was “inactive” throughout.

For `CO[C@@]12[C@H](COC(N)=O)C3=C(C(=O)C(C)=C(N)C3=O)N1C[C@@H]1N[C@@H]12`, the Potency entry in assay [1], in assay [2], in assay [3], in [4], in assay [7] and in assay [8] was “inactive” each time. Besides, the Potency entry in [9] was “inactive”. Moreover, the figures for the Potency in assay [10] and in assay [5] were 8.49 µM (active) and 3.38 µM (active), respectively.

Regarding `CCc1nn(CCCN2CCN(c3cccc(Cl)c3)CC2)c(=O)n1CCOc1ccccc1`, the Potency entry in [1], in [2], in assay [3], in [10], in assay [4] and in assay [8] was “inactive” in each case. Moreover, the values for the Potency in [6] and in [7] were 8.49 µM (active) and 10.7 µM (active), respectively.

On to `CCCCC(=O)O[C@]1(C(=O)CO)[C@@H](C)C[C@H]2[C@@H]3CCC4=CC(=O)C=C[C@]4(C)[C@@]3(F)[C@@H](O)C[C@@]21C`, for which the Potency result in assay [1], in assay [2], in assay [3], in assay [10], in assay [4] and in assay [8] was “inactive” throughout. Besides, the Potency in assay [9] is 21.9 µM (active).

For `CC(Cl)C(Cl)Cl` (stereo not given), the Potency entry in assay [1], in assay [3], in assay [10], in [5], in assay [6] and in [7] was “inactive” in each case. Further, the Potency result in assay [9] was “inactive”. In addition, the Potency in [2] is 48.2 µM (active).

As for `COCCOC(=O)C1=C(C)NC(C)=C(C(=O)OC/C=C/c2ccccc2)C1c1cccc([N+](=O)[O-])c1` (stereo not given), the Potency in [1] was 5.35 µM (active); in [9], 6.74 µM (active). Moreover, the Potency entry in [2], in assay [3], in [10], in assay [4], in assay [6] and in [8] was “inactive” throughout.

Turning to `O=C(Nc1ccccc1)Nc1ccccc1`, the Potency result in [1], in assay [2], in assay [3], in assay [10], in assay [4] and in assay [5] was “inactive” each time. Also, the Potency result in assay [8] and in assay [9] was “inactive” each time.

Turning to `COc1cc2c(N3CCN(C(=O)Nc4ccc(OC(C)C)cc4)CC3)ncnc2cc1OCCCN1CCCCC1`, the Potency result in [1], in assay [2], in assay [3], in assay [4], in assay [5] and in assay [8] was “inactive” throughout. Further, in [9], the Potency entry is “inactive”. For the same compound, the Potency in assay [10] is 26.8 µM (active); in [6], 9.52 µM (active).

As for `CCc1cccc(N(C)C(N)=Nc2cccc3ccccc23)c1`, the Potency entry in assay [1], in assay [2], in assay [3], in assay [4], in [5] and in assay [6] was “inactive” each time. In addition, the Potency entry in assay [7], in assay [8] and in assay [9] was “inactive” each time.

As for `N#C/C(=C1\SCC(c2ccccc2Cl)S1)n1ccnc1` (stereo not given), the Potency result in assay [1], in assay [2], in assay [3], in assay [10], in assay [4] and in [5] was “inactive” each time. For the same compound, the Potency entry in [8] and in assay [9] was “inactive” throughout.
